HP1b chromo inh = HTS for Inhibitors of HP1-beta Chromodomain Interactions with Methylated Histone Tails. 390,000 compounds, 0.56% hits. Potency, µM (titrated, usually from 114 µM), inactives show at the top dose activity change, negative = inhibition, actives largely listed as inhibitors. Chromobox protein homolog 1 (Homo sapiens), P83916. AlphaScreen HP1-beta / biotin-H3K9me3 peptide binding; note: potency is the fitted concentration of half-maximal effect; nearly all actives have a fitted effect of over 70% in size
Target sequence (P83916 whole entry, looked up): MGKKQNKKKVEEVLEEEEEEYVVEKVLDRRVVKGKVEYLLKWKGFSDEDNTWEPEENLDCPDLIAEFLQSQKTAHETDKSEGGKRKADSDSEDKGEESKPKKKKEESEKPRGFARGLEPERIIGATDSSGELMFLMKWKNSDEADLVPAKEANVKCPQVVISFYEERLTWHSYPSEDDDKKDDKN
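HP1-beta protein (50 nM final) preincubated 30 min at room temperature with biotinylated H3(1-18)K9me3 peptide (50 nM) in PBS pH 7.4, 0.01% Tween-20, then compound added for 30 min. AlphaScreen streptavidin donor/nickel chelate acceptor beads (10 ug/mL final), 30 min dark, luminescence read.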
BAZ2B inh = qHTS Assay for Inhibitors of BAZ2B | 360,000 compounds, 4.4% hits | Potency, µM (series often up to 114 µM), for the others: top-dose activity change, negative = inhibition, most hits filed as inhibitors | AlphaScreen BAZ2B-H3K14Ac peptide displacement | Bromodomain adjacent to zinc finger domain protein 2B (Homo sapiens), Q9UIF8; note: potency is the fitted concentration of half-maximal effect; % is set by controls: 0 for no effect and ±100 for the full control effect; nearly all actives have a fitted effect of over 60% in size
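Protein-peptide AlphaScreen: BAZ2B 50 nM, b-H3K14Ac 50 nM, 1x PBS pH 7.4 + 0.01% Tween-20. Preincubation 30 min RT; cpd 30 min RT (top 110 uM); beads 20 min RT, light-protected.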
PLK1 PBD block = qHTS for Inhibitors of PLK1-PDB (polo-like kinase 1 - polo-box domain): Primary Screen; Potency, µM, without a hit: max response, negative = inhibition, most hits filed as inhibitors; Plk1 PBD binding of FITC phosphopeptide, fluorescence polarization; 360,000 compounds, 2.8% hits; Serine/threonine-protein kinase PLK1 (Homo sapiens), P53350; note: potency is the fitted concentration of half-maximal effect; series mostly up to about 57 µM; % is set by controls: 0 for no effect and ±100 for the full control effect; nearly all actives have a fitted effect of over 65% in size
G9a inh = qHTS Assay for Inhibitors of Histone Lysine Methyltransferase G9a. Histone-lysine N-methyltransferase EHMT2 (Homo sapiens), Q96KQ7. G9a H3K9 monomethylation, AlphaScreen, 2 h. Potency, µM (titrated, usually from 102 µM), for the others: at the top dose activity, negative = inhibition, hits mostly inhibitors. 350,000 compounds, 8.8% hits. AID 504332, 2011; note: potency is the fitted concentration of half-maximal effect; % is set by controls: 0 for no effect and ±100 for the full control effect; nearly all actives have a fitted effect of over 75% in size
Target sequence (Q96KQ7 913-1193 limits assumed): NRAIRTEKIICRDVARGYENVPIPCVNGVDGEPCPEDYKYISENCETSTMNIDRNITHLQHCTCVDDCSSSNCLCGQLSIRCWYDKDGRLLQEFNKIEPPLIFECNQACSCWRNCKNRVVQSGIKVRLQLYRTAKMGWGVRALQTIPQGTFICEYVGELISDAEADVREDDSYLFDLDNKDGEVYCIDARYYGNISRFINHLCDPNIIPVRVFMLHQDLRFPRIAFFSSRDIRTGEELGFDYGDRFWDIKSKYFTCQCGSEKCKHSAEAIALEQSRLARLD
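Step 1: enzyme (final 20 nM) with compound, 15 min RT. Step 2: substrate peptide 500 nM and SAM 20 uM, 2 h RT. Step 3: anti-H3K9me1 antibody and AlphaScreen beads, 10 min, then plate read.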
JMJD2A Tudor = qHTS Assay for Inhibitors of JMJD2A-Tudor Domain; AlphaScreen JMJD2A-Tudor / H3K4me3 peptide binding; Potency, µM (titrated, usually from 114 µM), inactives show top-dose activity change, negative = inhibition, usual class: inhibitors; 390,000 compounds, 4.4% hits; note: potency is the fitted concentration of half-maximal effect; % is set by controls: 0 for no effect and ±100 for the full control effect; nearly all actives have a fitted effect of over 50% in size
PI5P4Ka inh = qHTS for Inhibitors of phosphatidylinositol 5-phosphate 4-kinase (PI5P4K); 330,000 compounds, 1.2% hits; Phosphatidylinositol 5-phosphate 4-kinase type-2 alpha (Homo sapiens), P48426; max response, %; AID 652105, 2013; PI5P4Kalpha enzyme, ADP-Glo luminescence, 60 min; active compounds read low; active = max response of -50% or lower; inconclusive = between -30% and -50%; inactive = -30% or higher; note: value at the top dose of about 77 µM; % is set by controls: 0 for no effect and ±100 for the full control effect
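ADP-Glo luminescence end-point read after a 60 min room-temperature kinase reaction of PI5P4Kalpha plus substrate, initiated with ATP at 5 microM final. Buffer: 0.038 M HEPES pH 7.4, EGTA, 0.1% CHAPS, 5% DMSO.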
* = called active by the depositor; u = inconclusive; x = no result shown; [ ] = another dose, or the depositor's remark. An excerpt weighted towards active compounds, which were near 12% of everything screened. Unless noted, calls come from the whole dose curve; as a rule, active = well fitted curve in the direction sought with a large enough effect; inconclusive = small, poorly fitted or top-dose-only effect, or another doubt; inactive = no such curve, though single readings can be large; an effect the other way counts as inactive or inconclusive.

SMILES	HP1b chromo inh	BAZ2B inh	PLK1 PBD block	G9a inh	JMJD2A Tudor	PI5P4Ka inh
Cc1ccc(S(=O)(=O)N2CCN(C(=O)C(C)Cn3nc(C)c(C)c3C)CC2)cc1C (stereo unspecified)	21.3%	0.3%	-0.2%	50.1µM*	-2.7%	8.0
CCC(CC)NCc1ccc2c(c1)c1ccccc1n2CC	u	44.7µM*	21.2µM*	-119.0%[12.7 µM]	20µM*	u
Cc1ccc(-c2ccccc2)n1-c1ccc(C(=O)O)cc1	1.3%	u	u	10µM*	u	0.3
CCn1c(SCC(=O)Nc2cc(C)on2)nc2c(c1=O)SCC2	5.1%	-10.6%	-2.3%	18.3%	-21.9%	-8.7
CC(=O)C1=C(C)Nc2cc(C(F)(F)F)ccc2S1	-4.2%	11.0%	u	22.4µM*	-22.3%	-23.4
CC(c1ccccc1)N1C(=O)c2ccc(C(=O)Nc3ccc(Br)cc3C(=O)O)cc2C1=O (stereo unspecified)	-10.6%	-7.8%	23.8µM*	x	50.1µM*	-56.8*
Cc1cc(C)c(S(=O)(=O)NCC(c2ccco2)S(=O)(=O)c2cccs2)c(C)c1 (stereo unspecified)	12.7%	-17.9%	x	-8.7%[59 µM]	-30.5%	x
CCN(c1ccccc1)S(=O)(=O)c1ccc(C(=O)Nc2nnc(C3CC3)o2)cc1	15.4%	79.4µM*	-7.8%	-24.8%	-17.2%	-3.2
COc1cccc2c1CCC1=CC(=O)CC[C@@]12C	x	x	x	-2.2%[2.33 µM]	x	x
CSc1nnc2c(n1)c(C)nn2-c1cccc(C)c1	-35.0%	28.2µM*	-19.5%	10µM*	u	0.1
O=C(O)c1nc(-c2ccccc2)n(-c2ccccc2)n1	28.9%	0.0%	0.9%	u	-13.2%	2.9
O=C(CCS(=O)(=O)c1ccccc1)Nc1ccc(N2CCOCC2)cc1	7.2%	-26.1%	-16.9%	56.2µM*	-25.9%	4.9
O=C(Nc1cccnc1)c1cccc(-c2cc3ccccc3oc2=O)c1	25.9%	u	-17.6%	-1.2%	-26.6%	-1.3
CC(Oc1ccccc1)C(=O)Nc1ccccc1C(=O)OCc1cc(=O)n2nc(C3CC3)sc2n1 (stereo unspecified)	30.5%	-7.7%	x	9.0%[59 µM]	-5.6%	x
COc1ccc(-c2nn3c(-c4ccccc4)nnc3s2)cc1	-1.2%	u	-17.8%	u	-22.2%	-27.2
CCCCCc1ccc(-c2cn(CCc3c[nH]c4ccccc34)nn2)cc1	41.8%	7.5%	-3.3%	x	-1.4%	-1.7
COc1ccc(C2=NO[C@@H]3C(=O)N(c4c(C)cccc4C)C(=O)[C@H]23)cc1OC	43.0%	3.3%	-8.9%	50.1µM*	-12.3%	0.3
COc1cccc(NC(=O)CN(C)CC(=O)NC(C)c2ccccc2)c1 (stereo unspecified)	30.5%	6.3%	3.1%	70.8µM*	-1.4%	0.3
CCN(Cc1ccccc1)C(=O)c1cc2c(s1)-c1c(C)cccc1OC2	267.0%	227.2%	x	302.4%[59 µM]	236.0%	x
CC(=O)CC1(O)C(=O)N(Cc2ccccc2)c2ccccc21 (stereo unspecified)	u	4.8%	26.7µM*	12.4%	-32.1%[57.1 µM]	0.3
CCOC(=O)COc1ccc(C2NC(C(=O)O)CS2)cc1 (stereo unspecified)	u	56.2µM*	-6.7%	u	7.94µM*	5.2
COc1cccc(-c2nc(N3CCN(c4ccccc4)CC3)c3ccccc3n2)c1O	u	-38.6%	-4.7%	-48.0%[59 µM]	u	-4.4
Brc1ccc(CN2CCN(Cc3c[nH]c4ccccc34)CC2)cc1	22.4µM*	39.8µM*	4.5%	50.1µM*	2.24µM*	-2.4
O=C(CNCc1ccccn1)Nc1ccc([N+](=O)[O-])cc1C(=O)Nc1ccccc1F	12.6%	17.8µM*	-13.6%	13.2%	44.7µM*	-10.0
COc1ccc(-c2cccc(C3C4C=CCCC4(C)C(=O)N3Cc3ccccc3)c2)cc1 (stereo unspecified)	10.4%	x	x	x	-22.8%	x
Cc1ccc(C2=CC(c3ccc(C)cc3)n3ncnc3N2)cc1 (stereo unspecified)	56.1%	x	-18.3%	x	-17.1%	-3.6

Source: PubChem BioAssay (National Center for Advancing Translational Sciences (NCATS))
